Screening data as filed in PubChem BioAssay.
GRIN3A LBD mod: modulates the human NR3A ligand-binding domain | NR3A LBD differential scanning fluorimetry, Tm shift; 0% = protein alone, 100% = glycine-bound protein | Tm shift relative to glycine control, % at 25 µM | 2.5% of 340,000 active | AID 1259313;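 active means melting temperature shift of at least 10% of the positive control shift, at one fixed dose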
Rpn11 block: blocks the human proteasome subunit Rpn11 | human 26S proteasome, Ub4-pepOG fluorescence polarization; 20S core pre-blocked with epoxomicin | O00487 | 0.59% of 360,000 active | AID 588493 | inhibition, % at 20 µM;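 active means inhibition at 20 µM, scaled to each plate's controls, above about 33%, limit read from the data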
EBNA-1 inhibitor: blocks EBNA-1 binding to DNA. AID 1950. inhibition, % at 14.8 µM. EBNA-1 DNA binding, fluorescence polarization. 0.34% of 300,000 active; in the data active means inhibition above about 28%
ZTA counter: blocks Epstein-Barr virus ZTA, an EBNA-1 counter-screen. P03206. ZTA-DNA binding, fluorescence polarization. inhibition, % at 11 µM. 0.15% of 320,000 active. AID 2234; in the data active means inhibition above about 33%
Target sequence (P03206 whole entry, looked up): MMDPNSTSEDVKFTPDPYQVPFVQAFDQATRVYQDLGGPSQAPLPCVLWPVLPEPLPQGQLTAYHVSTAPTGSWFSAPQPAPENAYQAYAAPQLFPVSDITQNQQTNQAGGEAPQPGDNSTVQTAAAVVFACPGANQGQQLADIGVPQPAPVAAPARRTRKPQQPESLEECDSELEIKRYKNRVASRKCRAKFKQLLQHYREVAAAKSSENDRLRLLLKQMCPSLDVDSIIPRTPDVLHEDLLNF
dFosB act: mouse delta FosB homodimer activation; P13346; purified delta FosB, TAMRA-CDK5 oligo fluorescence polarization; percent of positive-control signal above neutral wells; activation, % at 25 µM; 0.99% of 340,000 active; AID 493131;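 active means mean activation above about 17%, with every replicate also reaching it, limit read from the data, passing the limit was not always enough; inconclusive means only one of the two conditions met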
Target sequence (P13346 whole entry, looked up): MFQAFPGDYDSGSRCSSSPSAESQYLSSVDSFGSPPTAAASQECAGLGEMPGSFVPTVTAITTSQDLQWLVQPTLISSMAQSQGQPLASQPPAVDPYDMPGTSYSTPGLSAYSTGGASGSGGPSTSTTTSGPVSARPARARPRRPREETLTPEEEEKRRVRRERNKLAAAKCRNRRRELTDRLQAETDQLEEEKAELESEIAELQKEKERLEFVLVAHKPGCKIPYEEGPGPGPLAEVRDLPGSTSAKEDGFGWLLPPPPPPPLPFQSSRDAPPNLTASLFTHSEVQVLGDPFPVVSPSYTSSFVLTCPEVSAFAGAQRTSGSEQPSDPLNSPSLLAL
TPT1 inh: C. albicans TPT1 enzyme inhibition. recombinant caTPT1, FP RNA substrate dephosphorylation. inhibition, % at 5 µM. AID 1962. 0.81% of 300,000 active;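 active means inhibition above the mean of all tested compounds plus 3 SD, set per screening campaign, cut at about 24% in these data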
Hits are given with their value; 0 = inactive; ? = inconclusive; - = no result given. A selection: hits, their analogues and other compounds. The true share with any hit is near 4.5%.

SMILES	GRIN3A LBD mod	Rpn11 block	EBNA-1 inhibitor	ZTA counter	dFosB act	TPT1 inh
Cc1ccc(-n2[nH]c(C)c(/C=C3/C=Nc4ccccc43)c2=O)cc1C	15	0	0	0	0	0
Oc1ccccc1C=NNC(=S)Nc1ccc(F)cc1	14	0	-	-	0	-
CCOC(=O)C(=O)NC12CC3CC(CC(C3)C1)C2	10.9	0	0	0	0	0
CC1Cc2ccccc2N1C(=O)CSc1nnc2c(n1)[nH]c1ccccc12 (stereo unspecified)	22	0	0	0	0	0
Cc1ccc(CNC(=O)C(Cc2ccccc2)NS(=O)(=O)c2ccc(Br)s2)cc1 (stereo unspecified)	0	0	0	0	0	0
O=C(Nc1ccc(N2CCCC2)cc1)c1ccc(Br)cc1	0	0	0	0	58.9	0
CCn1c(O)c(/C=C2\C=Nc3ccccc32)sc1=Nc1ccccc1	12	0	0	0	0	0
COc1cc(/C=N/NC(=O)c2cccc(S(=O)(=O)N3CCCC3)c2)ccc1O	15	0	0	0	0	0
CCCCCC(=O)Nc1cc(S(=O)(=O)N2CCOCC2)ccc1N1CCCCC1	0	0	0	0	0	0
CC1(C)CC[C@]2(C(=O)O)CC[C@]3(CO)C(=CCC4[C@@]5(C)C[C@H](O)[C@H](O)[C@@](C)(C(=O)O)C5CC[C@]43C)[C@@H]2C1 (stereo partly specified)	14	0	-	-	0	-
CN(C)CCN(C(=O)c1ccc2ccccc2c1)c1nc2ccc(F)cc2s1	0	0	0	0	26	0
CC(OC(=O)c1cc(Br)ccc1O)C(=O)Nc1ccc(S(=O)(=O)N2CCCC2)cc1 (stereo unspecified)	11	0	0	0	0	0
C=CCc1cc(Cl)ccc1OC(=O)Nc1cccc(Cl)c1	11	0	0	0	0	0
Cn1cc([N+](=O)[O-])c(C(=O)Nc2cc(Oc3ccccc3)cc([N+](=O)[O-])c2)n1	0	0	0	0	0	0
Cc1cc(C)cc(N(C(=O)CNC(=O)c2ccco2)C(C(=O)NC2CCCCC2)c2ccncc2)c1 (stereo unspecified)	0	0	0	0	0	0
O=C(O)c1ccc(/C=C2\SC(=S)N(Nc3ccccc3)C2=O)cc1	0	0	0	0	0	0
Nc1ccc(-c2nc3c(ccc4ccccc43)[nH]2)cc1	11	0	0	0	0	0
O=C(Nc1cccc2ncccc12)c1ccc(F)cc1	12	0	0	0	0	0
Cc1ccc(NC(=S)NC(=O)c2ccc(-c3ccc(Cl)cc3)o2)c(O)c1	33.7	0	0	0	0	0
Fc1cc(F)c2nc(Nc3nc4cc5c(cc4s3)OCO5)sc2c1	16	0	0	0	0	0
CCC1CCCCN1CCCNC(=O)c1nn(C)c2c1CS(=O)(=O)c1ccccc1-2 (stereo unspecified)	0	0	0	0	0	0
CN(CCCn1cnc2c(OCc3ccccc3)ncnc21)Cc1ccco1	-	0	-	-	-	-
CCN(C[C@H]1N[C@@](C)(C(=O)OC)[C@H]2C(=O)N(C)C(=O)[C@@H]12)S(=O)(=O)c1ccc(-c2ccccc2)cc1	0	0	-	-	0	-
O=S(=O)(N[C@H](CO)c1ccccc1)c1ccc(Br)cc1F	0	0	-	-	0	-
CC1(C(=O)NS(=O)(=O)c2ccccc2)CCN1C(=O)CC1CC1 (stereo unspecified)	-	0	-	-	-	-
SMILES	GRIN3A LBD mod	Rpn11 block	EBNA-1 inhibitor	ZTA counter	dFosB act	TPT1 inh
CCOC(=O)c1[nH]c2ccc(F)cc2c1NC(=O)C1=COCCO1	20	0	0	0	0	0
Cc1ccc(C(C(=O)NC(C)(C)C)N(Cc2ccco2)C(=O)Cn2nnc(-c3cccs3)n2)cc1 (stereo unspecified)	12	0	0	0	0	0
COc1cccc(Nc2nc(-c3cccs3)nc3ccccc23)c1	20.6	0	0	0	0	0
Cn1nnnc1SC(C(=O)Nc1cccc(C(F)(F)F)c1)c1ccccc1 (stereo unspecified)	13.1	0	0	0	0	0
COc1ccccc1NC(=O)c1c(Nc2ccccc2F)sc(C(=O)Nc2cccc(Cl)c2)c1N	29	0	0	0	0	0
CC1=C(C(=O)OCc2ccccc2)C(c2cccc([N+](=O)[O-])c2)NC(=O)N1C (stereo unspecified)	0	0	0	0	0	0
CCN(CC(=O)Nc1ccc(OC)cc1)C(=O)c1cc(S(=O)(=O)N(C)C)ccc1N1CCCC1	0	0	0	0	0	0
Oc1ccc(C[C@H]2CNC(=S)N2CC2CCCN2C[C@H](Cc2ccc(O)cc2)N2C[C@H](Cc3ccc(O)cc3)N(CC3CCCCC3)C2=S)cc1 (stereo partly specified)	18.5	0	-	-	0	-
CCOC(=O)COc1ccc(Br)cc1/C=C/c1[nH]c(=O)[nH]c(=O)c1[N+](=O)[O-]	161.1	0	0	0	0	0
O=C(NCc1cccc(Cl)c1)c1ccc(S(=O)(=O)Nc2cccc(C(F)(F)F)c2)cc1	28.0	0	0	0	0	0
C=CCNC(=S)NNc1nc2sc3c(c2c(=O)[nH]1)CC(C)(C)OC3	0	0	0	0	0	0
O=C(Nc1nc(-c2cccs2)cs1)c1ccc(Cl)cc1	11	0	0	0	0	0
COCCNC(=O)c1cc(-c2ccccc2C)nn1CC1CC(c2cccnc2)=NO1 (stereo unspecified)	0	0	-	-	0	-
COc1ccc(CN(C)CCCn2cnc(C(=O)Nc3ccc(C)c(C)c3)n2)cc1OC	0	0	-	-	0	-
CCCn1c(=S)[nH]c2cc(C(=O)N3CCN(C4CCCCC4)CC3)ccc2c1=O	14.8	0	0	0	0	0
COC(=O)C(=CC(=CN(C)C)C=C(C(=O)OC)C(=O)OC)C(=O)OC	0	0	0	0	0	0
CCOC(=O)C1C(C(=O)OC)=C(c2ccc(F)cc2)c2ccccc2N1S(=O)(=O)C(F)(F)F (stereo unspecified)	0	0	-	-	0	-
COCCNC(=O)C1(C)CCCN(Cc2ccccc2N(C)C)C1 (stereo unspecified)	-	0	-	-	-	-
CC(=O)c1ccc(NC(=O)CCC(=O)OCC(=O)c2cccc([N+](=O)[O-])c2)cc1	62	0	0	0	0	0
Cc1sc(NC(=O)c2cc(-c3ccccc3)nc3ccccc23)c(C(N)=O)c1C	16.8	0	0	0	0	0
CCOCCCNC(=O)/C(C#N)=C/c1cc(C)c(O)c(C)c1	0	0	0	0	0	0
CCOC(=O)c1nnn(-c2nonc2-n2cccc2)c1CN1CCCCC1	18	0	0	0	0	0
COc1cccc(C(=O)NCC(=O)N/N=C/c2c(C)[nH]c3ccccc23)c1	0	0	0	0	0	0
Cc1c(N=C2N=C(NC(=O)NC(C)(C)C)c3ccccc32)c(=O)n(-c2ccccc2)n1C	0	0	0	0	0	0
COc1cc(NC(=O)c2ccc3snnc3c2)cc(OC)c1	19	0	0	0	0	0
O=C(NCC1CCN(Cc2ccc(F)cc2)CC1)Nc1cc(F)ccc1F	10.0	0	0	0	0	0
O=[N+]([O-])c1ccc(/C=C/C2=NN(c3ccccc3)C(c3ccco3)C2)o1 (stereo unspecified)	199	-	-	-	0	-
CC1CCCCN1C(=O)CSc1nnc2c(n1)[nH]c1ccccc12 (stereo unspecified)	0	0	0	0	0	0
Cc1ccc(C(=O)Nc2ccc3ncccc3c2)cc1	0	0	0	0	0	0
